# Measured values published in PMC7862700, “An all-to-all approach to the identification of sequence-specific readers for epigenetic DNA modifications on cytosine”.
# Columns and labels:
# Assay in all cases: DAPPL (digital affinity profiling via proximity ligation, sequencing); 10 mM Tris-HCl pH 7.5, 50 mM NaCl, 1 mM DTT, 4% glycerol, room temperature, 30 min; GST-TFs on glutathione beads, 16-mer random dsDNA library, 0.1% formaldehyde crosslink after washing; high values mean tight binding
# Conditions in all cases: protein: recombinant; tags: N-terminal GST; dsDNA, one strand shown
# ELF4 = ELF4 (Homo sapiens, UniProt Q99607 1-663)
# In short: (§1)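 Pools were built from human transcription factors expressed in yeast as GST fusions, captured on glutathione beads and DNA-barcoded, along with a tag-only sample. Incubation with 200 nmole of a 16-mer random double-stranded DNA library lasted 30 min at room temperature in Tris/NaCl/DTT/glycerol buffer, and was followed by washing, 0.1% formaldehyde crosslinking, proximity ligation, PCR amplification and Illumina NextSeq500 sequencing. Binding signal is the quotient of each hexamer's read frequency for a factor and its frequency for the tag-only sample.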
# ETV2 = biological target: T1, ETV2 (Homo sapiens, UniProt O00321 1-342)
# T1 sequence: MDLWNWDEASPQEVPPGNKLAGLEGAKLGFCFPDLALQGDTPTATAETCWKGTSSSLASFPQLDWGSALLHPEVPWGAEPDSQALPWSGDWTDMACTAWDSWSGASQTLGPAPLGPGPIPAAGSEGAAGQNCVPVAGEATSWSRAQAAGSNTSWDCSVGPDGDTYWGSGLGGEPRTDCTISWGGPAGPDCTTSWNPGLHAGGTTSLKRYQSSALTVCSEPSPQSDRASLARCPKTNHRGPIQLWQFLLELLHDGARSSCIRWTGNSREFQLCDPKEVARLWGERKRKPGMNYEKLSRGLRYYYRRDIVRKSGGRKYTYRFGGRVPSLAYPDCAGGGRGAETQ
# In short: as §1
# ELF3 = biological target: T2, ELF3 (Homo sapiens, UniProt P78545 1-371)
# T2 sequence: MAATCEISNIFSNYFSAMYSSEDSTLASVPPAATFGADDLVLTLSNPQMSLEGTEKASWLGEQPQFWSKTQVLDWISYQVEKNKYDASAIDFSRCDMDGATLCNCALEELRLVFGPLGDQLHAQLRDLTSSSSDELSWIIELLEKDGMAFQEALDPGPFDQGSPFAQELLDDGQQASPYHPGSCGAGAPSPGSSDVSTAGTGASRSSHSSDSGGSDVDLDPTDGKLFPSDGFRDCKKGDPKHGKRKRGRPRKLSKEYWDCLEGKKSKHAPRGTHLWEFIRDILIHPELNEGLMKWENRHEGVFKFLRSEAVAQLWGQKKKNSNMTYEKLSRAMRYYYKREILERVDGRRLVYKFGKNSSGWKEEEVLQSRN
# In short: as §1
# ETV1 = ETV1 (Homo sapiens, UniProt P50549 1-477)
# In short: as §1
# ERF = biological target: T3, ERF (Homo sapiens, UniProt P50548 1-548)
# T3 sequence: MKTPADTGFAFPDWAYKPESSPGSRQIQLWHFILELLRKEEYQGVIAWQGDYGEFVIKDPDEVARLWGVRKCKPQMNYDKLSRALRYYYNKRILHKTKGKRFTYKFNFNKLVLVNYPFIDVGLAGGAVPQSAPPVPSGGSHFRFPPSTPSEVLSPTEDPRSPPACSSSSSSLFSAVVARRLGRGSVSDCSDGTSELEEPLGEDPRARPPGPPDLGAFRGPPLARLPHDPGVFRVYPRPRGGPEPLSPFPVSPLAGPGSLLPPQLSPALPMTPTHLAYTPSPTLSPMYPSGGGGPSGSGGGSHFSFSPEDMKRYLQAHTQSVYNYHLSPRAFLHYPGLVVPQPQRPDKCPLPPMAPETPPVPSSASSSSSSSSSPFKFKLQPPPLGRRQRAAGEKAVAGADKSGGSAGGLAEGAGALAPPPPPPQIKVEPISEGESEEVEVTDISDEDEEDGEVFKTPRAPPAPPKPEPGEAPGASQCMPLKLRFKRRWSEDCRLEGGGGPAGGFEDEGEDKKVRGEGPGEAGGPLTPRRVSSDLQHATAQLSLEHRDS
# In short: as §1
# ETV3L = biological target: T4, ETV3L (Homo sapiens, UniProt Q6ZN32 1-361)
# T4 sequence: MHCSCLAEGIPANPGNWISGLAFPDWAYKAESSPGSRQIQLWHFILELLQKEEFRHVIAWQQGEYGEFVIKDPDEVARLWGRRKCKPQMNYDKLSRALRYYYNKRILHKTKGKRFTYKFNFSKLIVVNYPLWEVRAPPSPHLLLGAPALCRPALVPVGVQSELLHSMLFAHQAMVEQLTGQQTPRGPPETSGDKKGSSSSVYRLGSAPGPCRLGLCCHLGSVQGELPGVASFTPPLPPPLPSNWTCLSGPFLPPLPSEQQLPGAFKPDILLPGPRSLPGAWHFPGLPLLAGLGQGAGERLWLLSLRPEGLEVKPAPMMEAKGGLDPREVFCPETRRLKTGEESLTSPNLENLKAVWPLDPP
# In short: as §1
# ETS2 = biological target: T5, ETS2 (Homo sapiens, UniProt P15036 1-469)
# T5 sequence: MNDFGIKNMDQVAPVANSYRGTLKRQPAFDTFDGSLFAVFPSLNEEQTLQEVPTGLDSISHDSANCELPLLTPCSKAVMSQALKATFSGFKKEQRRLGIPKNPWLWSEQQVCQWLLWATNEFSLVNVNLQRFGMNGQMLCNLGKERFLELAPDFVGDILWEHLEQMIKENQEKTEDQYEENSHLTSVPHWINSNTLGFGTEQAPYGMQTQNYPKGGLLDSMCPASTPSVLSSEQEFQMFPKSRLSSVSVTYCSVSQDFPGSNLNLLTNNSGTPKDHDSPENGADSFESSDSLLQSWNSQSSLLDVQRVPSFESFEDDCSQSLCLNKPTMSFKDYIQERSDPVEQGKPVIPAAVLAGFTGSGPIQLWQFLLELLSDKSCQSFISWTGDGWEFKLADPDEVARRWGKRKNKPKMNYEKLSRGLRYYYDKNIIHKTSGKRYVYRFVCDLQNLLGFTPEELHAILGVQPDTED
# In short: as §1
# ETV7 = biological target: T6, ETV7 (Homo sapiens, UniProt Q9Y603 1-341)
# T6 sequence: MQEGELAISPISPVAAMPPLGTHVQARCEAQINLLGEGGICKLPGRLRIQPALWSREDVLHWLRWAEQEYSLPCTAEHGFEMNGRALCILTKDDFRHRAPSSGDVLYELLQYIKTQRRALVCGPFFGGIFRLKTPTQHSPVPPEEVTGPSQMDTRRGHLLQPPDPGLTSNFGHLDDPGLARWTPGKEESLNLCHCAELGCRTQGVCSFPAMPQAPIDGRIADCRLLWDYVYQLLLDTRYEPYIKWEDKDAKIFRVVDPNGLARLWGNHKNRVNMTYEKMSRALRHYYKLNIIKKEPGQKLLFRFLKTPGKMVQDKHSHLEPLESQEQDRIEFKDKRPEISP
# In short: as §1
# ETV3 = biological target: T7, ETV3 (Homo sapiens, UniProt P41162-2 1-143)
# T7 sequence: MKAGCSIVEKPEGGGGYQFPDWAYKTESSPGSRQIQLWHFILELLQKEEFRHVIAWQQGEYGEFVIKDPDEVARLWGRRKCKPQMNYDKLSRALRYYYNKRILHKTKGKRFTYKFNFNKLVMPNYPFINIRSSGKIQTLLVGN
# In short: as §1
# ETV6 = ETV6 (Homo sapiens, UniProt P41212 1-452)
# In short: as §1
# Chain of ELF4 (Q99607 whole entry, the tested form may be a part): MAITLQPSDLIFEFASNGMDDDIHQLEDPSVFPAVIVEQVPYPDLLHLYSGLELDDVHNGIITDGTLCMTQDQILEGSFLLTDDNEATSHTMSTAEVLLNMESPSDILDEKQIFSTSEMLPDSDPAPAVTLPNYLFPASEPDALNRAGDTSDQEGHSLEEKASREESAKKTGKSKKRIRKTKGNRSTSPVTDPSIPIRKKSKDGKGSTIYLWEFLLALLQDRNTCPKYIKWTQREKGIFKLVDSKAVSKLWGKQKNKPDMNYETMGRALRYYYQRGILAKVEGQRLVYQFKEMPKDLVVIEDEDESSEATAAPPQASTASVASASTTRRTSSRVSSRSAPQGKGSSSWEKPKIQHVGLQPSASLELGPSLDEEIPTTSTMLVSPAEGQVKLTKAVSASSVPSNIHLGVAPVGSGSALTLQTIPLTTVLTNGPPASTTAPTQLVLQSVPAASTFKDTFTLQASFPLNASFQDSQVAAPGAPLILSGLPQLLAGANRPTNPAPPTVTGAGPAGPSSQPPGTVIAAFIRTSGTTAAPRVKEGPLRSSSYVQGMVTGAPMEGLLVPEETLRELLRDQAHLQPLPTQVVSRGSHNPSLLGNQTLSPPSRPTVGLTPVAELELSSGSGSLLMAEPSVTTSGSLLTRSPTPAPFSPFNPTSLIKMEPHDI
# Chain of ETV6 (P41212 whole entry): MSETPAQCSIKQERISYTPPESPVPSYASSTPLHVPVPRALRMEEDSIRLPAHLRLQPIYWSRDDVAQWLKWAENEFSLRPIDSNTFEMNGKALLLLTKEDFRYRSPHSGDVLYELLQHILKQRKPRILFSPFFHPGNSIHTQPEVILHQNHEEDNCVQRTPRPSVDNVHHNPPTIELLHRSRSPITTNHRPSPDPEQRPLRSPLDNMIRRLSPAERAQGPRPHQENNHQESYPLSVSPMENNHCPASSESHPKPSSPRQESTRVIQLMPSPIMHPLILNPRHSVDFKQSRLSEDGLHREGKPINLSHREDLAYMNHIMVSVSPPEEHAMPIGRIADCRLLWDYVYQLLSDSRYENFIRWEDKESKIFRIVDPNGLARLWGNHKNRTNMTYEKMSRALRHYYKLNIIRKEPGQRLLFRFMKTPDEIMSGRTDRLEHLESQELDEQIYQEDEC
# Chain of ETV1 (P50549 whole entry): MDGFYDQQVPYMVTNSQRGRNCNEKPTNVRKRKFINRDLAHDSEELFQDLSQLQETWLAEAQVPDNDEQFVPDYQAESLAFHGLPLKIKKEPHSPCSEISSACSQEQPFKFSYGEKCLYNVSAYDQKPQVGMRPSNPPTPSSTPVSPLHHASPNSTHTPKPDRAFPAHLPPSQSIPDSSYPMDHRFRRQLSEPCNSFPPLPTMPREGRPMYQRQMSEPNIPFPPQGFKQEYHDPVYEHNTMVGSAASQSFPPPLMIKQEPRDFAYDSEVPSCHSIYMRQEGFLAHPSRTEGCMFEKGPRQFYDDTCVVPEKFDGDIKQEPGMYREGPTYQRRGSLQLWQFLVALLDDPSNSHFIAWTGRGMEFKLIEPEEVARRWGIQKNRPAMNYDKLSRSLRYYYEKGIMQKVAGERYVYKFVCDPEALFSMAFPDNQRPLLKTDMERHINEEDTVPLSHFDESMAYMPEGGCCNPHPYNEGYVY
sequence,measurement,setting,value
CATGCA,binding signal,ELF4,"1.11 fold enrichment (6-mer frequency, TF over GST control)"
same,binding signal,ETV2,"1.12 fold enrichment (6-mer frequency, TF over GST control)"
same,binding signal,ELF3,"1.16 fold enrichment (6-mer frequency, TF over GST control)"
same,binding signal,ETV1,"1.11 fold enrichment (6-mer frequency, TF over GST control)"
same,binding signal,ERF,"1.09 fold enrichment (6-mer frequency, TF over GST control)"
same,binding signal,ETV3L,"1.16 fold enrichment (6-mer frequency, TF over GST control)"
same,binding signal,ETS2,"1.06 fold enrichment (6-mer frequency, TF over GST control)"
same,binding signal,ETV7,"1.03 fold enrichment (6-mer frequency, TF over GST control)"
same,binding signal,ETV3,"1.05 fold enrichment (6-mer frequency, TF over GST control)"
same,binding signal,ETV6,"1.18 fold enrichment (6-mer frequency, TF over GST control)"
